Sampled rows, rich in hits. Any-hit rate of the full collection: about 7.1%.
Lassa entry: inhibitors of Lassa virus binding or entry into cells; Lassa virus pseudotyped entry inhibition, cell-based qHTS; Potency, µM (series often up to 49.2 µM), inactives show at the top dose activity change, negative = inhibition, actives largely listed as inhibitors; hit rate 4.1% among 18,000; AID 720533
MARV entry inh: blocks Marburg virus binding or cell entry; Marburg virus pseudotype entry/binding inhibition, cell-based; Potency, µM (titrated, usually from 49.2 µM), without a hit: at the top dose activity change, negative = inhibition, actives largely listed as inhibitors; hit rate 6.5% among 18,000; AID 720532
An asterisk follows results filed as active; ? = inconclusive; . = no result given; ! = a repeat was not active; [ ] = another dose, or the depositor's remark. The call rests on the fitted dose curve; tested in HEK293 cells. On the % scale 0 is the no-effect control and ±100 the full control effect; potency means the concentration at half of the fitted maximal effect.

SMILES	Lassa entry	MARV entry inh
Clc1ccc(C[n+]2cc(-c3ccccc3)n3c2CCCCC3)c(Cl)c1	?	8.91µM*
COc1ccccc1-c1nccc(NCc2cccc(C)c2)n1	-19.1%	12.6µM*
CC(=O)OC1CC2C(C)(C)C=CC(=O)[C@@]2(C)C2CC[C@@]3(C)C(c4ccoc4)OC(=O)C4OC43[C@]12C (stereo not given in full)	18.1%	7.9%
S=C=Nc1cccc(C2(N3CCCCC3)CCCCC2)c1	14.1µM*	?
COc1ccc([C@]23Cc4cc(C#N)ccc4[C@H](O2)c2c(cc(C)n(-c4ccccc4)c2=O)O3)cc1	12.2%[8.59 µM]	2.3%[8.59 µM]
COc1cccc([C@@H]2Oc3ccc(Br)cc3C(=O)[C@@H]2OC(=O)Nc2ccc(OC(F)F)cc2)c1	110.2%[8.59 µM]	39.4%[8.59 µM]
CC[C@]1(c2ncc[nH]2)Cc2ccccc2O1	4.0%	-18.5%
CCCCCCCc1cc2ccccc2c2c(C(=O)OC)c(-c3ccccc3)c(C(=O)OC)n12	-1.1%[8.59 µM]	?
COc1ccc(O[C@H]2C=C[C@@H](c3ccccc3)O[C@H]2CON=C(C)CCN2CCCc3nc(C)c(C)cc32)cc1	1.8%[8.59 µM]	?
O=C1NC(=O)c2cc(Nc3ccccc3)c(Nc3ccccc3)cc21	11.2µM*	?
CCN1C(=O)[C@@H]2[C@H]3[C@H](O)[C@H](O)CC(=NOC[C@H]4O[C@H](c5ccccc5)C=C[C@H]4Oc4ccc(OC)cc4)[C@@H]3CC[C@H]2C1=O	-11.5%[8.59 µM]	-28.3%[8.59 µM]
CCCCNc1c(C(=O)OCC)c(C)nc2c1cnn2CC	25.1µM*!	7.94µM*!
CC(=O)OC[C@H]1O[C@H](CC=NOCC[C@@H]2C=C[C@@H](OC(C)=O)[C@@H](COC(C)=O)O2)C=C[C@@H]1OC(C)=O	-0.8%[8.59 µM]	10.3%[8.59 µM]
CN1CCN(C2Cc3ccccc3Sc3ccc(S)cc32)CC1 (stereo not given)	?	12.6µM*
C[N+]1(C)CCC(OC(=O)C(O)(c2ccccc2)C2CCCC2)C1 (stereo not given)	?	7.8%
CCOC(=O)[C@]12C[C@@H]3OCCN(C(=O)N[C@@H]1c1ccccc1)[C@@H]32	-5.6%[8.59 µM]	1.5%[8.59 µM]
COCC(=O)O[C@]1(CCN(C)CCCc2nc3ccccc3[nH]2)CCc2cc(F)ccc2[C@@H]1C(C)C	20µM*	8.91µM*
Cc1cccc(CNc2nc(-c3cccc(NS(C)(=O)=O)c3)nc3ccccc23)c1	-24.6%	?
COCCNc1cc(-c2ccccc2CN(C)C)ncn1	-1.7%	-15.3%
COc1cc(O)c(C(C)=O)c(OC)c1	5.62µM*	8.91µM*
Cc1cnc(-n2ncc(C(=O)NCCCc3ccncc3)c2C)nc1-c1ccc(F)cc1	-11.5%	20µM*
CN1CCOC(c2ccccc2)c2ccccc2C1 (stereo not given)	?	11.2µM*!
CCCCCCCc1cc2ccccc2c2c(C=O)c(CCCC)c(C(=O)OC)n12	-16.5%[8.59 µM]	?
NCCCCCCNS(=O)(=O)c1cccc2c(Cl)cccc12	?	17.8µM*!
COc1c2c(cc3c1OCO3)C13C=CC(OC)CC1N(C2)CC3O (stereo not given)	1.8%	4.6%
SMILES	Lassa entry	MARV entry inh
CNCCCCc1cnc(C)c2[nH]c3ccccc3c12	?	11.2µM*
O=C1C(Nc2ccccc2)=CC(=O)c2ncccc21	11.2µM*	5.62µM*
CN1CC[C@@]23CCCCC2C1Cc1ccc(O)cc13 (stereo not given in full)	8.5%	-13.6%
O=C(OCc1cn([C@H]2CN(C(=O)C3CCCCC3)[C@@H](c3ccccc3)C[C@H]2O)nn1)c1ccccc1	-28.1%	?
CC[C@H](C)[C@H]1O[C@]2(CC[C@@H]1C)C[C@@H]1C[C@@H](C/C=C(\C)[C@@H](O[C@H]3C[C@H](OC)[C@@H](O[C@H]4C[C@H](OC)[C@@H](O)[C@H](C)O4)[C@H](C)O3)[C@@H](C)/C=C/C=C3\CO[C@@H]4[C@H](O)C(C)=C[C@@H](C(=O)O1)[C@]34O)O2	14.1µM*	?
O=C(NCC1Cc2cccc(-c3ncccn3)c2O1)c1cccc(-c2ccccc2F)c1 (stereo not given)	-14.3%	-0.5%
COC(=O)N(C=Cc1ccc(OC)cc1)CCc1ccc(OC)c(OC)c1	1.2%[8.59 µM]	2.8%[8.59 µM]
CCOC(=O)C1=CN(CCC=C(C)C)C(=O)N(C(C)=O)C1c1ccccc1 (stereo not given)	-30.0%[8.59 µM]	57.1%[8.59 µM]
COC(=O)C(C)c1ccc(C(=O)c2cccs2)cc1 (stereo not given)	0.0%	4.0%
COc1ccc(/C=C/C(=O)O)cc1OC	35.0%	11.3%
Cc1c(-c2ccc(O)cc2)nn(-c2ccc(O)cc2)c1-c1ccc(OCCN2CCCCC2)cc1	31.6µM*	3.98µM*
COc1cccc([C@H]2Oc3ccc(OC)cc3C(=NOCC[C@@H]3C=C[C@H](OC(C)=O)[C@@H](COC(C)=O)O3)[C@H]2O)c1	.	-24.0%[8.59 µM]
CCNC(=O)[C@@H]1CCCN1C(=O)[C@H](CCCN=C(N)N)NC(=O)[C@H](CC(C)C)NC(=O)[C@@H](Cc1c[nH]c2ccccc12)NC(=O)[C@H](Cc1ccc(O)cc1)NC(=O)[C@H](CO)NC(=O)[C@H](Cc1c[nH]c2ccccc12)NC(=O)[C@H](Cc1cnc[nH]1)NC(=O)[C@@H]1CCC(=O)N1	3.16µM*	?
CCCCCCN1C[C@@H](n2cc(COC(=O)c3ccccc3)nn2)[C@H](O)C[C@H]1c1ccc(Cl)cc1	-19.7%	?
O=S1(=O)C=CCN1Cc1ccc(F)cc1	-26.9%	-4.9%
COCC(C)NCc1cc2ccc(OC)cc2nc1N1CCN(c2ccc(F)cc2)CC1 (stereo not given)	?	11.2µM*
COc1ccc2c3c([nH]c2c1)[C@@H]1C[C@@H]2[C@@H](C[C@H](O)[C@H](OC)[C@H]2C(=O)O)CN1CC3	-12.9%[17.8 µM]	-10.1%[17.8 µM]
C=CCc1ccc(OC)cc1	6.31µM*	6.31µM*
CC(=O)OC[C@H]1O[C@H](c2ccc(C(C)=O)cc2)C=C[C@H]1OC(C)=O	-11.5%[8.59 µM]	1.7%[8.59 µM]
COCCN1C(=O)NC(CCc2ccccc2)C(C(C)=O)=C1C (stereo not given)	11.0%[8.59 µM]	4.9%[8.59 µM]
CC(=O)OC1CC(OC(C)=O)[C@]2(C)C(CC(=O)[C@]3(C)C2CC[C@@]2(C)C(c4ccoc4)OC(=O)C4O[C@@]423)C1(C)C (stereo not given in full)	-16.7%	5.1%
Clc1ccccc1-c1nc(N2CCNCC2)c2ccccc2n1	-12.5%	?
O=c1cc(-c2ccccc2)oc2cc(O[C@@H]3O[C@H](CO)[C@@H](O)[C@H](O)[C@H]3O)c(O)c(O)c12	-21.5%	3.55µM*
C[N+](C)(CCOc1ccccc1)Cc1cccs1	-16.8%	13.4%
CCCC=Cc1ccc(CN2C(C(C)C)C(=O)N(Cc3cn(CCC4OCCO4)nn3)CCS2(=O)=O)cc1 (stereo not given)	.	-25.2%
OC(C#CCN1CCCC1)(c1ccccc1)c1ccccc1	-3.7%	-10.0%

Screens from PubChem.
